# Bioassay records as filed in PubChem BioAssay.
# SNCA viab count: counter-screen for SNCA expression inhibitors: cell viability; HEK-293-SNCA-luc viability, GF-AFC fluorescence, 24 h; Potency, µM (doses to about 57.1 µM), inactives show top-dose activity change, negative = cytotoxicity, hits mostly cytotoxic; 0.12% of 150,000 active; AID 1671193;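 further: potency means the concentration at half of the fitted maximal effect; 0% = DMSO-treated cells and -100% = medium-only wells without cells; nearly all actives have a fitted effect of over 30% in size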
#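 HEK-293-SNCA-luc cells (1500/well) plated 24 h, then exposed 24 h to a dilution series; GF-AFC added 30 min at 37C, fluorescence 405/540 nm; normalised to medium-only and DMSO wells, Hill fit.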
# HEK cytotox: HEK 293 cell cytotoxicity; HEK 293 viability, ATP luminescence (CellTiter-Glo), 48-72 h; Potency, µM (top dose mostly 115 µM), inactives show at the highest dose activity change, negative = cytotoxicity, usual class: inhibitors; 6.6% of 94,000 active; AID 1345083; further: potency means the concentration at half of the fitted maximal effect; nearly all actives have a fitted effect of over 60% in size
#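 HEK 293 cells at 250 cells/well were exposed to compounds by pintool transfer for 48 or 72 hr at 37 degree Celsius, 5% CO2. Viability was read as ATP-coupled luminescence with CellTiter-Glo after 10 min at room temperature.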
# 3T3 cytotox: cytotoxic compounds in NIH 3T3 cells | AID 1345082 | 4.3% of 94,000 active | Potency, µM (series often up to 96.7 µM), for inactives: top-dose activity change, negative = cytotoxicity, hits mostly inhibitors | NIH 3T3 viability, CellTiter-Glo ATP luminescence, 48-72 h; further: potency means the concentration at half of the fitted maximal effect; nearly all actives have a fitted effect of over 55% in size
#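 NIH 3T3 cells at 400 cells/well received 23 nL of compound by pintool and were incubated 48 or 72 h at 37 °C. Viability was read as ATP-coupled CellTiter-Glo luminescence.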
# IP6K1 inhibitor: IP6K1 kinase inhibition; IP6K1 kinase, ADP-Glo luminescence, 2 h; hits give low values; 0.81% of 140,000 active; activity change, % (series mostly up to about 58 µM); Q92551; AID 1645851; in the data active means activity change below about -25%
# Target sequence (Q92551 whole entry, looked up): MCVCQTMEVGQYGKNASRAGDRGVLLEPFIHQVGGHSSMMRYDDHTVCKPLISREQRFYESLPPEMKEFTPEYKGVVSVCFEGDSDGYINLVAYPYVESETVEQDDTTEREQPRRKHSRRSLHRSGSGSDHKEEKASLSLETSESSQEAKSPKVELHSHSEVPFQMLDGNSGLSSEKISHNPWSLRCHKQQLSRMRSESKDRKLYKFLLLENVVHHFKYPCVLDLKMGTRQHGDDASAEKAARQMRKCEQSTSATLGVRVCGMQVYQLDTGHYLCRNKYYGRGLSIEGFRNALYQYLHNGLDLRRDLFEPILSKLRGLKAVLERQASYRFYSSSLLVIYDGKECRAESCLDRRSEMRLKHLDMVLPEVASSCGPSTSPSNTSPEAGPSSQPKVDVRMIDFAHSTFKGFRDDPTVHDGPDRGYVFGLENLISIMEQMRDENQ
#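 ADP-Glo luminescence measures ADP made by human IP6K1 during a 2 h RT reaction with ATP/IP6 (mix at 1.3 mM/130 uM); top library doses 57.5 and 19.1 uM final.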
# SNCA expr inh: SNCA gene expression inhibition. HEK-293 SNCA-luciferase knock-in, luminescence, 24 h. Potency, µM (doses to about 57.2 µM), without a hit: at the top dose activity change, negative = inhibition, hits mostly inhibitors. 0.17% of 140,000 active. AID 1671194;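 further: potency means the concentration at half of the fitted maximal effect; plate controls were DMSO cells for no effect and cell-free wells for full effect; nearly all actives have a fitted effect of over 45% in size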
# FLuc inh: inhibitors of firefly (Photinus pyralis) luciferase; P08659; purified P. pyralis luciferase, luminescence, biochemical; Potency, µM (titrated, usually from 115 µM), actives largely listed as inhibitors; 2.5% of 76,000 active; AID 1347043; further: potency means the concentration at half of the fitted maximal effect; nearly all actives have a fitted effect of over 65% in size
#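 Cell-free enzyme assay, 10nM P. pyralis luciferase, luciferin and ATP each at 10uM. Inhibition profiled over a 6-point titration, read as luminescence.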
# Starred values were filed as active, the others as inactive; i = inactive; u = inconclusive; x = no result shown; ! = a repeat was not active; [ ] = remark or other dose. The list is not random: actives were taken first. Their share in the collection is about 7.3%. Unless noted, the call rests on the fitted dose curve; in most records, active means well fitted curve in the direction sought with a large enough effect; inconclusive means small, poorly fitted or top-dose-only effect, or another doubt; inactive means no such curve, though single readings can be large; an effect the other way counts as inactive or inconclusive. Unless noted, on the % scale 0 is the no-effect control and ±100 the full control effect.
SMILES,SNCA viab count,HEK cytotox,3T3 cytotox,IP6K1 inhibitor,SNCA expr inh,FLuc inh
COc1ccc(CNC(=O)c2ccc(Cn3ccn4nc5c(c4c3=O)CCCC5)cc2)cc1,u,20µM*,u,39.1,u,i
CN(CCc1ccccc1)CCN1CC2(CCN(c3ncccc3C#N)CC2)OC1=O,-3.8%,39.8µM*,u,-12.0,-4.7%,i
O=C(NC1CCN(c2cc(-c3ccc(F)cc3)[nH]n2)C1)c1ccc(Br)o1 (configuration not stated),-14.5%,u,u,0.0,-19.5%,i
CCc1ccc(C(=O)N2CCC3(CC2)OCC(C(=O)N2CCCC2)N3C(=O)c2cccc(C)c2)cc1 (configuration not stated),-22.7%,-23.3%,-1.2%,4.1,12.6%,i
O=C(OCc1ccccc1)N1CCOCC12CCN(Cc1ccncc1)CC2,-0.9%[87.6 µM],50.1µM*,35.5µM*,19.7,-12.6%[87.6 µM],i
O=C(Nc1ccccc1Cl)C1CCCN(Cc2cccc(-c3ccc(F)cc3F)c2)C1 (configuration not stated),-17.1%,31.6µM*,35.5µM*,-11.9,-28.1%,x
CCN(Cc1ccccc1)C(=O)[C@@]12CCCC[C@H]1N(CCOC)C(=O)CC2,0.7%,u,-3.3%,-1.4,4.2%,i
O=C1N(Cc2ccccc2)c2ccccc2C12CCN(Cc1ccccc1)C2 (configuration not stated),-8.9%,u,u,7.3,-27.6%,i
CS(=O)(=O)N1CCc2cc(C(=O)N3CCN(c4cccc(Cl)c4)CC3)ccc21,0.0%,x,x,4.8,2.7%,x
Cc1ccc(-n2ncc3c(N4CCN(Cc5ccccc5)CC4)ncnc32)cc1,5.5%,x,x,24.9,56.2%,x
Cc1cccc(NC(=O)c2cc3c(N4CCSCC4)nc(C)cn3n2)c1,-3.9%,39.8µM*,u,0.9,46.7%,i
O=C(Cc1cccc(F)c1)NC1CCN(c2ccc(F)cc2)C1=O (configuration not stated),11.5%,-25.3%,-13.1%,-3.4,17.6%,i
Cc1ccc(-c2cc(C(=O)NCC(F)F)nn3cnnc23)cc1,-5.6%[87.6 µM],0.1%[172 µM],-2.6%[138 µM],-7.5,0.3%[87.6 µM],x
COc1ccccc1-c1[nH]nc2ncc(-c3ccnc(C)c3)nc12,3.9%[87.6 µM],u,u,0.5,-4.2%[87.6 µM],i
CC(C)(C)c1cc(CC2(NCc3ccc(OC(F)(F)F)cc3)COC2)no1,-0.3%[87.6 µM],u,112µM*,-4.1,1.2%[87.6 µM],i
O=C(Cn1cccc1-c1nc(-c2ccccc2)no1)Nc1cccc(F)c1,u,5.8%,i,25.1,-4.9%,i
O=C1CO[C@H]2CN(Cc3ccccc3F)C[C@H]2N1c1ccccc1,-4.3%[87.6 µM],79.4µM*,u,9.7,-0.2%[87.6 µM],i
COc1ccccc1CC(=O)N1CCN(c2cc(-c3ccccc3)[nH]n2)CC1,-20.2%,22.4µM*,u,-0.4,1.3%,i
O=C(NC1CCCN(CCn2nc3n(c2=O)CCCC3)C1)c1cccnc1 (configuration not stated),x,-9.7%,-17.2%,9.2,x,x
COC(=O)c1ccccc1Nc1nc(-c2ccccc2)no1,-1.6%,10.4%,i,0.6,41.7%,14.1µM*
OCc1ccc(-c2cc(-c3ccncc3)c3cncn3c2)cc1,2.0%[87.6 µM],u,39.8µM*,2.2,-14.1%[87.6 µM],i
O=C(O)Cn1ccc2cc(OCCc3cccc(-c4ccccc4)c3)cnc21,5.3%[87.6 µM],u,-33.5%[138 µM],-15.0,0.8%[87.6 µM],i
CCN1C(=O)C2CC3(CCN(Cc4cccc(OC(F)(F)F)c4)CC3)CN2C1=O (configuration not stated),-9.5%,39.8µM*,u,-8.6,-21.0%,i
O=C(Cc1ccccn1)N1CCCC(C(=O)N2CCC(N3CCOC3=O)CC2)C1 (configuration not stated),-11.3%,-22.9%,1.6%,14.5,14.3%,x
O=C(NCc1ccc(Cl)cc1)c1cn2cc(-c3cccc(C(F)(F)F)c3)sc2n1,-20.9%,u,u,-3.2,-2.7%,x
SMILES,SNCA viab count,HEK cytotox,3T3 cytotox,IP6K1 inhibitor,SNCA expr inh,FLuc inh
CCC(C=C[C@@H]1OC(=O)C=C[C@H]1C)=C[C@H](C)CC=CC(C)=C[C@@H](C)C(=O)[C@@H](C)[C@H](O)[C@@H](C)CC(C)=CC(=O)O,u,x,x,x,0.16µM*,x
CC1=C[C@@H](CO)[C@H](C(C)C)C[C@H]1Cc1nnc(-c2ccncc2)o1,-14.8%[87.6 µM],100µM*,-25.0%[174 µM],15.2,-14.1%[87.6 µM],i
C=CCOc1c(OC)ccc2c1CN(C1CCCC1)C(=O)CCN2CC(O)Cc1ccccc1 (configuration not stated),x,44.7µM*,u,-7.5,x,x
Cc1nn(C)c(C)c1S(=O)(=O)N1CCC2(CC1)c1[nH]c3ccccc3c1CCN2C,-9.6%[12.5 µM],89.1µM*,-17.6%,-6.8,31.0%,i
Cc1ccc(-c2noc([C@@H]3Cc4nc[nH]c4CN3C(=O)c3ccccc3)n2)cc1,-0.8%[87.6 µM],0.2%[172 µM],-19.5%[174 µM],7.1,u,39.8µM*
Cn1ncc2c(C(=O)NCc3ccc(C(F)(F)F)cc3)cc(-c3ccccc3C(F)(F)F)nc21,x,17.8µM*,u,16.4,x,x
C[C@@H](NC(=O)C1CCCCC1)c1c(-c2ccc(F)cc2)noc1C(=O)O,-0.5%[87.6 µM],-6.6%[172 µM],39.8µM*,-1.5,-12.5%[87.6 µM],i
COc1ccccc1Nc1ccnc(N2CCN(C(=O)C3CC3)CC2)n1,7.1%,u,u,10.9,39.2%,x
COCCNC[C@@H]1C=C(C)[C@H](Cc2nnc(-c3ccc(N(C)C)cc3)o2)C[C@H]1C(C)C,u,25.1µM*,39.8µM*,1.6,-27.7%[87.6 µM],i
N[C@@H]1CC[C@H](C(=O)N2CCC(Oc3cccc(C(F)(F)F)c3)CC2)C1,-1.8%,44.7µM*,u,23.0,8.8%,i
CCCCCC(=O)N1[C@@H](c2ccco2)[C@@H](C(=O)OCC)C[C@]12CCCCNC2=O,x,-29.1%,u,8.3,x,x
O=C(NC1CCCN(c2cc(-c3ccc(F)cc3)[nH]n2)C1)c1ccc(Br)o1 (configuration not stated),-14.8%,31.6µM*,u,5.0,23.5%,u
COc1ccccc1-c1ccc(CN2CCCCC2C(=O)NC2CCCCC2)cc1 (configuration not stated),x,22.4µM*!,44.7µM*!,-0.1,x,x
COc1cc(O)c2c(c1)C1OC1C[C@H](O)[C@H](O)C(=O)/C=C\C[C@H](C)OC2=O (some centres not stated),11.9µM*,x,x,4.7,x,x
CCC(=O)N(C1CCOCC1)C1CCN(Cc2ccc[nH]2)CC1,7.6%,-10.7%,-14.3%,-8.3,9.6%,i
O=C(Cc1ccsc1)N1CC(Oc2ccccc2-c2nc(-c3ccccc3)no2)C1,-11.8%,u,35.5µM*,0.5,-4.6%,u
